Inconclusive results are not listed. Calls of active or inactive are those of the source. The call rests on the fitted dose curve; in most records, active means well fitted inhibition curve with a large enough effect; inconclusive means small, poorly fitted or top-dose-only effect; inactive means flat fitted curve, though single readings scatter.

From PubChem BioAssay (NCATS) come the findings set out here.
Potency means the concentration at half of the fitted maximal effect.

The first assay relates to ATS95. Briefly: qHTS profiling for inhibitors of Plasmodium falciparum proliferation (AID 504749). Further: nearly all actives have a fitted effect of over 60% in size.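 On activity, negative = inhibition: 0% = DMSO vehicle and full inhibition = artemisinin control.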 The settings on record: P. falciparum in erythrocytes, SYBR Green DNA, 72 h; series mostly up to 28.7 µM; activity, negative = inhibition: at the top concentration. In a few lines:
(§1)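 Each compound contacts P. falciparum-infected red blood cells for 72 h at 37 C; lysis buffer (Tris, EDTA, saponin, Triton X, SYBR Green I) is added and fluorescence measured next morning; values normalized to controls.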
On to `CN(C)[C@H]1C(=O)C(C(=O)NCN2CCCC2)=C(O)[C@]2(O)C(=O)C3=C(O)c4c(O)cccc4[C@](C)(O)[C@H]3C[C@H]12`, for which the “activity, negative = inhibition” value is 1.48% (inactive).

As for `C[C@]12CC[C@H]3c4ccc(O)cc4CC[C@@H]3[C@H]1CC[C@@H]2OC(=O)CCC1CCCC1`, the “activity, negative = inhibition” value was -9.44% (inactive).

`Cc1cn([C@H]2C[C@H](N=[N+]=[N-])[C@H](CO)O2)c(=O)[nH]c1=O`: the “activity, negative = inhibition” value is 5.89% (inactive).

With `O=C(O)[C@@H](S)[C@H](S)C(=O)O`, the Potency is 6.31 µM (active).

For `CC(C)(C)NC[C@@H](O)c1ccc(O)c(CO)n1`, the “activity, negative = inhibition” value was 0.594% (inactive).

The subject of another assay is C2A. The description is as above. The settings on record: P. falciparum in erythrocytes, SYBR Green DNA, 72 h; series mostly up to 28.7 µM; activity, negative = inhibition: at the top concentration. In a few lines: as §1
For `CN(C)[C@H]1C(=O)C(C(=O)NCN2CCCC2)=C(O)[C@]2(O)C(=O)C3=C(O)c4c(O)cccc4[C@](C)(O)[C@H]3C[C@H]12`, the “activity, negative = inhibition” value was 1% (inactive).

Consider `C[C@]12CC[C@H]3c4ccc(O)cc4CC[C@@H]3[C@H]1CC[C@@H]2OC(=O)CCC1CCCC1`, for which the “activity, negative = inhibition” value was -1.66% (inactive).

Regarding `Cc1cn([C@H]2C[C@H](N=[N+]=[N-])[C@H](CO)O2)c(=O)[nH]c1=O`, the “activity, negative = inhibition” value is 6.69% (inactive).

Take `O=C(O)[C@@H](S)[C@H](S)C(=O)O`: the Potency was 7.08 µM (active).

As to `CC(C)(C)NC[C@@H](O)c1ccc(O)c(CO)n1`, the “activity, negative = inhibition” value was -0.601% (inactive).

`NS(=O)(=O)c1cc2c(cc1Cl)N[C@H](Cc1ccccc1)NS2(=O)=O`: the “activity, negative = inhibition” value is -0.579% (inactive).

The next assay concerns CP185. The description is as above. The settings on record: P. falciparum in erythrocytes, SYBR Green DNA, 72 h; series mostly up to 28.7 µM; activity, negative = inhibition: at the top concentration. In a few lines: as §1
Regarding `CN(C)[C@H]1C(=O)C(C(=O)NCN2CCCC2)=C(O)[C@]2(O)C(=O)C3=C(O)c4c(O)cccc4[C@](C)(O)[C@H]3C[C@H]12`, the “activity, negative = inhibition” value was -3.06% (inactive).

In the case of `C[C@]12CC[C@H]3c4ccc(O)cc4CC[C@@H]3[C@H]1CC[C@@H]2OC(=O)CCC1CCCC1`, the “activity, negative = inhibition” value is 2.61% (inactive).

As for `Cc1cn([C@H]2C[C@H](N=[N+]=[N-])[C@H](CO)O2)c(=O)[nH]c1=O`, the “activity, negative = inhibition” value is 0.527% (inactive).

For `O=C(O)[C@@H](S)[C@H](S)C(=O)O`, the Potency was 11.2 µM (active).

For `CC(C)(C)NC[C@@H](O)c1ccc(O)c(CO)n1`, the “activity, negative = inhibition” value was -8.56% (inactive).

Regarding `NS(=O)(=O)c1cc2c(cc1Cl)N[C@H](Cc1ccccc1)NS2(=O)=O`, the “activity, negative = inhibition” value was -3.87% (inactive).

The test system of a further assay is CP191. Described as above. To be noted: P. falciparum in erythrocytes, SYBR Green DNA, 72 h; series mostly up to 28.7 µM; activity, negative = inhibition: at the top concentration. Summed up: as §1
`CN(C)[C@H]1C(=O)C(C(=O)NCN2CCCC2)=C(O)[C@]2(O)C(=O)C3=C(O)c4c(O)cccc4[C@](C)(O)[C@H]3C[C@H]12`: the “activity, negative = inhibition” value was -2.17% (inactive).

As to `Cc1cn([C@H]2C[C@H](N=[N+]=[N-])[C@H](CO)O2)c(=O)[nH]c1=O`, the “activity, negative = inhibition” value is 5.47% (inactive).

As for `O=C(O)[C@@H](S)[C@H](S)C(=O)O`, the Potency is 8.91 µM (active).

For the molecule `CC(C)(C)NC[C@@H](O)c1ccc(O)c(CO)n1`, the “activity, negative = inhibition” value is 0.625% (inactive).

As for `NS(=O)(=O)c1cc2c(cc1Cl)N[C@H](Cc1ccccc1)NS2(=O)=O`, the “activity, negative = inhibition” value is -1.3% (inactive).
